# Only a selection was taken, and hits are over-represented in it overall.
# Tgondii IFNg = T. gondii growth inhibition with IFN-gamma, primary screen, cell-based; Toxoplasma gondii growth in IFN-gamma-treated host cells; active compounds read low; activity change, negative = inhibition, % (concentration not given with the values); hit rate 3.8% among 69,000; AID 1259416, 2018; in the data active = activity change below about -70%, passing the limit was not always enough;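 also: host cells are HeLa cells infected with Toxoplasma gondii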
# Starred values were filed as active, the others as inactive; i = inactive.
SMILES,Tgondii IFNg
COc1ccc(OC)c(C(O)CN2CCCC(c3nc4ccccc4[nH]3)C2)c1 (stereo not drawn),112
O=C(NCCc1csc(-c2ccc(F)cc2)n1)c1ccc(F)cc1,-79*
CCOc1ccc(S(=O)(=O)Nc2ccc3c(c2)CCC(=O)N3CC(C)C)cc1,-56
Cc1cc(C)cc(S(=O)(=O)N2CCC3(CC2)NCCN=C3NCc2ccc(C(F)(F)F)cc2)c1,-52
CCNc1ncc(C2CC(=O)Nc3c2c(C)nn3-c2ccc(OC)cc2)cn1 (stereo not drawn),7
Cc1noc(C)c1CN1CCOc2c(O)cc(-c3cccc(Cl)c3)cc2C1,-74*
CCc1ncc(C(=O)N(C)CC2COc3ccccc3O2)cn1 (stereo not drawn),44
CN(C)c1cc(OC2CCN(C(=O)c3c[nH]c4ccccc34)C2)ncn1 (stereo not drawn),-84*
OCc1cc(-c2ccc(-c3ccn[nH]3)cc2)ccn1,58
COC(Cn1ccnc1-c1ccnc2ccccc12)c1cccs1 (stereo not drawn),-5
COCCC(=O)N1CCC2(CC1)CC(c1ccncc1)C(=O)N2 (stereo not drawn),3
O=C(CCc1ccc2c(c1)OCO2)N[C@@H]1c2ccccc2C2(CCNCC2)[C@H]1O,5
c1ccc(-n2ncc3c(NC4CCCCCCCCCCC4)ncnc32)cc1,30
CCN1c2cc(C)ccc2-n2cccc2C12CCN(C(=O)Nc1ccc(OC)c(OC)c1)CC2,-31
CC1CCCCN1C(=O)c1ccnn1-c1ccc2ccc(-c3ccccc3)cn12 (stereo not drawn),-85*
O=C(N1CC(c2cccnc2)C1)C1(c2ccc(F)cc2)CCOCC1,-36
CCOC(=O)c1cccc(Nc2nc(-c3nnc(-c4ccc(C)cc4)o3)nc3ccccc23)c1,i
O=C(C[C@H]1NCCC[C@@H]1O)Cn1cnc2cc(Br)c(Cl)cc2c1=O,-80*
CC(=O)N1CC(=O)N(c2ccccc2)CC12CCN(C(=O)C1CCOCC1)C2 (stereo not drawn),3
CC(C)c1ccc(CNC(=O)CSc2cccc3cccnc23)cc1,11
CC(=O)c1ccc(-c2ccc(N)c(C(=O)c3ccccc3)c2)cc1,-85*
CC(C)N1CCC2(CCCN(c3cnccn3)C2)CC1,-47
CCSc1nc(CC(=O)N[C@H]2CCN(Cc3ccccc3)C2)cs1,-1
Cc1ccc(C2(O)CCN(C(=O)c3ccc(-n4cnnc4)cc3)CC2)nc1,7
CCOc1ccc(C(=O)Nc2ccc3c(c2)CCC(=O)N3CC(C)C)cc1,-82*
SMILES,Tgondii IFNg
CC(C)C1CN(C(=O)COc2cccnc2)CCC(=O)N1CC1CC1 (stereo not drawn),15
Cc1cc2c(cc1-c1nccn1CCc1nc(-c3cccnc3)no1)OCO2,-22
COc1ccc(OC)c(NC(=O)c2cncc(NS(=O)(=O)c3ccc(Br)cc3)c2)c1,19
O=C(c1c(F)cccc1F)N1CCN(S(=O)(=O)c2cc3c4c(c2)CCC(=O)N4CCC3)CC1,-30
Cc1nc(-c2cccc(F)c2)sc1CCNC(=O)c1ccc(C(C)(C)C)cc1,-43
CN(Cc1cc(C#CCO)cs1)C1CC(C)(C)NC(C)(C)C1,0
CN(Cc1cnn(-c2ccc(F)cc2)c1)Cc1cnc(N(C)C)s1,4
Cc1ccc(NC(=O)CC2SC(N)=NC2=O)cc1C (stereo not drawn),-16
COc1ccccc1-c1ccc2c(c1)[C@@H]1[C@@H](CCN1C(=O)C1CCC1)[C@H](CO)N2,-72*
CCOc1ccc(NS(=O)(=O)c2cc3c4c(c2)CCC(=O)N4CCC3)cc1,-37
O=c1c(Cl)c(-n2cccn2)cnn1-c1ccc(Cl)cc1Cl,56
CC(=O)Nc1ccc(-c2ccccc2CO)c2cccnc12,1
Cc1nc(-c2ccccn2)nc(N(C)c2ccccc2)c1Cl,-101*
Cc1cc(C)cc(NC(=O)COc2nc(C)nc3ccccc23)c1,-10
Clc1ccc(CSc2nnc(-c3c[nH]c4ccccc34)o2)cc1,-58
O=C1NC(=O)C(Cc2ccccc2F)(C2CCNCC2)N1 (stereo not drawn),-3
CC1=C(C(=O)Nc2ccc(Cl)cc2)C2(CCN(C(C)C)CC2)OC1=O,65
COc1ccccc1NC(=O)Nc1ccc(-c2nc(-c3ccc(C)cc3C)co2)cc1,-17
OC(CCCN1CCCCC1)(c1ccccc1)c1ccccc1,0
CCc1ncc(C(=O)N2CC(c3cccnc3)C2)cn1,2
CCOc1ccc(NS(=O)(=O)c2ccc(NC(=O)c3cccs3)cc2)cc1,2
COc1cccc(C)c1C(=O)N1CCOC(c2ccc(Cl)c(Cl)c2)C1 (stereo not drawn),-77*
COCCNC(=O)[C@@H]1C[C@H]2CCN(Cc3csc(C)n3)C[C@H]2O1,15
COC(=O)C(Cc1ccc(OCCn2c(=O)sc3cc(C(=O)c4ccccc4)ccc32)cc1)C(=O)OC,-87*
c1ccc(-c2nnc(-c3nc(NCc4ccco4)c4ccccc4n3)o2)cc1,i
Cc1noc(C)c1S(=O)(=O)Nc1ccc(Oc2c(Cl)cccc2Cl)nc1,-1

# Compound activity: PubChem BioAssay, Broad Institute
